This note sets out measurements from PubChem BioAssay (Tox21).

The structures appear in SMILES notation. “And” between values parts separate entries of the source, which are not always exact repeats. Equal entries are not always repeated. Inconclusive results are not listed. The source made the active and inactive calls. Unless noted, calls come from the whole dose curve; as a rule, active = well fitted curve in the direction sought with a large enough effect in the repeat runs; inconclusive = weak or mixed curves; inactive = no such curve, though single readings can be large; an effect the other way counts as inactive or inconclusive.

Test [1] in a line: A CellTox Green Cytotoxicity Assay to monitor cytotoxicity in HEK293 cells - 32 hour (AID 1224881). Note: nearly all actives have a fitted effect of over 40% in size. Note: potency is the fitted concentration of half-maximal effect. The method in brief: (§1)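 Homogeneous no-lysis format: HEK293 cell suspension mixed with CellTox Green reagent, seeded, incubated 5 h at 37 C/5% CO2, then dosed by pintool with compound in DMSO.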
Test [2] can be described thus: A CellTox Green Cytotoxicity Assay to monitor cytotoxicity in HepG2 cells - 0 hour (AID 1224882). Note: nearly all actives have a fitted effect of over 35% in size. An outline of the steps:
(§2)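 Fluorescent DNA-binding dye, 600 HepG2 cells/well, 5 h preincubation then compound in DMSO; same plates read at 0–40 h, 37 C.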

Test [3] is described as follows: A CellTox Green Cytotoxicity Assay to monitor cytotoxicity in HepG2 cells - 32 hour (AID 1224883). Note: nearly all actives have a fitted effect of over 50% in size. An outline of the steps:
as §2

Test [4] can be described thus: A CellTox Green Cytotoxicity Assay to monitor cytotoxicity in HEK293 cells - 8 hour (AID 1224884). Note: nearly all actives have a fitted effect of over 35% in size. An outline of the steps:
as §1

Test [5] in a line: qHTS RealTime-Glo MT Cell Viability Assay in HepG2 cells - 16 hour (AID 1224885). Note: nearly all actives have a fitted effect of over 50% in size. An outline of the steps: (§3)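 Cells + NanoLuc/prosubstrate dispensed (600 cells/well) → 5 h at 37 C/5% CO2 → compounds in DMSO transferred → 40 h incubation at 37 C, luminescence read at 0, 8, 16, 24, 32, 40 h.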
Test [6] can be described thus: qHTS RealTime-Glo MT Cell Viability Assay in HEK293 cells - 24 hour (AID 1224886). Note: top concentration of the series differs between compounds; nearly all actives have a fitted effect of over 50% in size. The method in brief: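 Tox21 10K qHTS, HEK293, 600 cells/well, RealTime-Glo reagent co-dispensed with cells; 5 h preincubation, compound by pintool, 37 C, luminescence at 0–40 h.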
Background: In qHTS, concentration-response curves come from the screen itself.

Test [7] is described as follows: qHTS RealTime-Glo MT Cell Viability Assay in HEK293 cells - 8 hour (AID 1224887). Note: top concentration of the series differs between compounds; nearly all actives have a fitted effect of over 50% in size. The method in brief:
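Measured as luminescence from the same continuously cultured HEK293 wells at successive time points (0, 8, 16, 24, 32, 40 h) after compound addition. Reagent present from seeding; dosing at 5 h; incubation 37 C.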

Test [8] in a line: A CellTox Green Cytotoxicity Assay to monitor cytotoxicity in HEK293 cells - 16 hour (AID 1224888). Note: nearly all actives have a fitted effect of over 35% in size. An outline of the steps:
as §1

Test [9] can be described thus: qHTS RealTime-Glo MT Cell Viability Assay in HepG2 cells - 0 hour (AID 1224889). Note: nearly all actives have a fitted effect of over 50% in size. An outline of the steps:
as §3

Test [10] in a line: A CellTox Green Cytotoxicity Assay to monitor cytotoxicity in HepG2 cells - 8 hour (AID 1224890). Note: nearly all actives have a fitted effect of over 45% in size. An outline of the steps: as §2
A short description of test [11]: qHTS assay to identify small molecule antagonists of the estrogen receptor alpha (ER-alpha) signaling pathway using the BG1 cell line in the presence of 0.1 nM 17-beta-estradiol - cell viability counter screen (AID 1259241). Note: nearly all actives have a fitted effect of over 40% in size. An outline of the steps: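 Cytotoxicity counter-screen: live-cell protease activity measured by fluorescence (30 min reagent step) in the same wells. Cells were VM7Luc4E2 with endogenous ER-alpha and ERE-driven luciferase, treated 22 hr at 37C alongside 0.1 nM 17beta-estradiol final.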

Test [12] has as its target Estrogen receptor (Homo sapiens) (UniProt P03372). Description: qHTS assay to identify small molecule antagonists of the estrogen receptor alpha (ER-alpha) signaling pathway using the BG1 cell line in the presence of 0.1 nM 17-beta-estradiol (AID 1259244). Note: nearly all actives have a fitted effect of over 50% in size. An outline of the steps: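 Seeding of stripped-serum-adapted VM7Luc4E2 cells, 24 h attachment, compound transfer, then 0.1 nM final 17beta-estradiol; after 22 h incubation, ONE-Glo reagent and luminescence reading.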

The nature of test [13]: qHTS assay to identify small molecule phospholipidosis (PLD) inducers (AID 1259344; active = well fitted curve in the direction sought with a large enough effect; an effect the other way counts as inactive or inconclusive). An outline of the steps:
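Cells (HepG2, 900 per well) attach for 4 h, receive LipidTOX Red and compound together, incubate 24 h at 37 C, are fixed 30 min with paraformaldehyde/Hoechst, then imaged at one site per well.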

A short description of test [14]: qHTS assay to identify small molecule HDAC inhibitors - cell viability counter screen (AID 1259365). An outline of the steps: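 CellTiter-Glo luminescence (30 min, room temperature) reported viability after a 2 h compound exposure at 37 C. Cells: wild-type HCT-116, 1,500 per well, seeded the night before.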
The nature of test [15]: qHTS assay to identify small molecule agonists of the sonic hedgehog signaling (Shh) pathway - cell viability counter screen (AID 1259366). Note: nearly all actives have a fitted effect of over 50% in size. The method in brief:
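Cytotoxicity counter screen: CellTiter-Fluor reagent added after 23 h compound exposure, then 1 h at 37C and fluorescence read. Cells were 3T3 Gli1-Luc, seeded 2,000 per well and dosed 4 h post-plating.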

A short description of test [16]: qHTS assay to identify small molecule antagonists of the sonic hedgehog signaling (Shh) pathway - cell viability counter screen (AID 1259367). Note: nearly all actives have a fitted effect of over 55% in size. The method in brief:
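Cytotoxicity was assessed in parallel with Shh reporter activity by measuring live-cell protease fluorescence (CellTiter-Fluor) in NIH/3T3 cells stably carrying Gli1-Luc, treated with compound under conditioned medium stimulation for 23 hr plus 1 hr reagent incubation.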

Test [17] is described as follows: qHTS assay to identify small molecule agonists of the sonic hedgehog signaling (Shh) pathway (AID 1259368; calls by dose curve;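 note: NIH/3T3-derived 3T3Gli1-Luc cells carrying a stable Gli1-driven firefly luciferase reporter; series mostly up to about 92 µM; nearly all actives have a fitted effect of over 15% in size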). An outline of the steps:
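Stable NIH/3T3 Gli1-Luc reporter clone; 24 hr cpd exposure after a 4 hr settling period; luminescence endpoint.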

Test [18] can be described thus: qHTS assay to identify small molecule antagonists of the sonic hedgehog signaling (Shh) pathway (AID 1259369; calls by dose curve; note: nearly all actives have a fitted effect of over 45% in size; note: potency is the fitted concentration of half-maximal effect). The method in brief:
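Gli1 transcriptional reporter (firefly Luc) in NIH/3T3 background, conditioned-medium activated. 24hr exposure, luminescence endpoint.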

The nature of test [19]: qHTS assay to identify small molecule antagonists of the androgen receptor (AR) signaling pathway using the MDA cell line in the presence of 0.5 nM R1881 - cell viability counter screen (AID 1259242). Note: nearly all actives have a fitted effect of over 45% in size. An outline of the steps:
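Human breast carcinoma MDA-kb2 cells, cultured without CO2, receive compounds alongside 0.5 nM (final) R1881 agonist. After 16 hr at 37C, viability is taken as live-cell protease signal.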

Test [20] can be described thus: qHTS assay to identify small molecule HDAC inhibitors (AID 1259364).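 Note: wild-type HCT-116 cells with endogenous class I/II HDAC activity; top concentration of the series differs between compounds; nearly all actives have a fitted effect of over 45% in size.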 The method in brief: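 After a 2 hr compound incubation (37C, 5% CO2), HCT-116 cells seeded at 1,500/well the day before received HDAC-Glo reagent; signal read as luminescence after 30 min at room temperature.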

Sequence of Estrogen receptor (Homo sapiens) (P03372 whole entry, looked up): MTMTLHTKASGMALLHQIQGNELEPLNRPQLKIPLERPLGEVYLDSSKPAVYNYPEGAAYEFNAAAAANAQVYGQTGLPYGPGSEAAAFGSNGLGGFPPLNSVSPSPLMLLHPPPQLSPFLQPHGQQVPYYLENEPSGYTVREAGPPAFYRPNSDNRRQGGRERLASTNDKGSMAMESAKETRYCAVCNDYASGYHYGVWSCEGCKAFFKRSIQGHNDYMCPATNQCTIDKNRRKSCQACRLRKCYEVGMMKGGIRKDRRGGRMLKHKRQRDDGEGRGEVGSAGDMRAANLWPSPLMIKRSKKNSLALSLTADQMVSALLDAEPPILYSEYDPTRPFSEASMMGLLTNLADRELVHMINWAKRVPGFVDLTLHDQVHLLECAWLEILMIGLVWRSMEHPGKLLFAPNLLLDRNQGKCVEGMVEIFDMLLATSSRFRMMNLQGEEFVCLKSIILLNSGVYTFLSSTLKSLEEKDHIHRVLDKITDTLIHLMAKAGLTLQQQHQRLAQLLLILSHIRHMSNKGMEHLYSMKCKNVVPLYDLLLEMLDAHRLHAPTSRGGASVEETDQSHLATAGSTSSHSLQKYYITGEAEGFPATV

Consider `CCN(CC)C(=O)/C(Cl)=C(\C)OP(=O)(OC)OC`, for which the Potency result in [1], in test [2], in test [3], in test [4], in test [5] and in test [6] was “inactive” each time. Also, the Potency result in [7], in test [8], in [9], in test [10], in [11] and in [12] was “inactive” throughout. Further, the Potency result in test [15], in test [16], in test [17] and in test [18] was “inactive” in each case. Moreover, the result in test [13] and in test [14] was inactive.

For `CC(C)c1ccc(CO)cc1`, the Potency result in [1], in test [2], in test [3], in test [4], in test [5] and in test [6] was “inactive” throughout. For the same compound, the Potency entry in test [7], in test [8], in test [9], in [10], in test [11] and in test [19] was “inactive” throughout. Besides, the Potency result in [12], in [15], in test [16], in [17] and in [18] was “inactive” each time. Moreover, the result in [14] was inactive.

Turning to `C1=Cc2cccc3cccc1c23`, the Potency in [1] was 49 µM (active). Moreover, the Potency entry in [2], in [3], in [4], in [5], in [6] and in test [7] was “inactive” each time. Also, the Potency result in test [8], in test [9], in test [10], in test [11], in test [19] and in test [15] was “inactive” each time. The Potency result in test [16], in test [17] and in [18] was “inactive” throughout. In test [14], the call was inactive.

Regarding `CC(C)=CC1C(C(=O)OCc2coc(Cc3ccccc3)c2)C1(C)C` (stereo not drawn), the Potency result in [1], in test [2], in test [3], in [4], in test [5] and in test [6] was “inactive” each time. The Potency entry in test [7], in [8], in [9], in test [10], in test [11] and in test [19] was “inactive” throughout. The Potency entry in [12], in test [20], in test [15], in test [16] and in test [17] was “inactive” in each case. Besides, the outcome in test [14] was inactive. The Potency in test [18] was 24.4 µM (active) and 30.6 µM (active).

As for `N#CCCCl`, the Potency entry in [1], in test [2], in test [3], in [4], in [5] and in [6] was “inactive” throughout. Besides, the Potency result in [7], in test [8], in test [9], in test [10], in [11] and in test [19] was “inactive” each time. The Potency result in [20], in test [15], in test [16], in test [17] and in [18] was “inactive” throughout. Besides, the compound was classed as inactive in test [14].

Consider `COc1ccc(C(CN(C)C)C2(O)CCCCC2)cc1` (stereo not drawn), for which the Potency entry in test [1], in test [2], in test [3], in test [4], in test [5] and in test [6] was “inactive” throughout. Further, the Potency result in test [7], in test [8], in test [9], in test [10], in test [11] and in test [19] was “inactive” throughout. For the same compound, the Potency entry in test [15], in test [16], in test [17] and in test [18] was “inactive” in each case. In addition, the compound was classed as inactive in test [13] and in [14].

As for `CC(C)NC(C)C`, the Potency result in [1], in [2], in test [3], in test [4], in test [5] and in test [6] was “inactive” throughout. The Potency result in test [7], in test [8], in test [9], in [10], in test [11] and in test [19] was “inactive” in each case. Besides, the Potency entry in test [12], in test [20], in [15], in [16], in test [17] and in [18] was “inactive” each time. Besides, the compound was called inactive in test [13] and in [14].
